Compound activity (PubChem)
Only some compounds are listed: those with a hit (about 7.9% of all), similar ones and a draw of the others.
KB-V1 cytotox – kills drug-selected multidrug resistant KB-V1 cells | KB-V1 MDR cells viability, CellTiter-Glo, 72 h | Potency, µM (doses to about 46.1 µM), most hits filed as cytotoxic | hit rate 3.4% among 400,000 | AID 1347076; also: % is scaled to controls: 0 for no effect and ±100 for the full control effect; nearly all actives have a fitted effect of over 60% in size
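Cytotoxicity via CellTiter-Glo luminescence after 72 h compound exposure at 37 degrees C. Cells: drug-selected KB-V1 line, DMEM phenol-red free plus 10% FBS. Compounds tested at multiple concentrations; normalized data fitted to concentration-effect curves.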
HT1080-NT tox – kills 2HG-producing HT-1080-NT fibrosarcoma cells; HT-1080-NT fibrosarcoma viability, CellTiter-Glo ATP luminescence, 48 h; Potency, µM (highest dose often 46.1 µM), for the others: at the top dose activity, negative = less viability, most hits filed as cytotoxic; hit rate 1.6% among 360,000; AID 686970;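 also: NT is the 2HG producing partner of a matched IDH1 knockdown line; 0% = DMSO-treated cells and -100% = media-only wells without cells; nearly all actives have a fitted effect of over 55% in size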
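Read-out is CellTiter-Glo luminescence after 10 minutes at room temperature, following 48 hours' compound treatment of HT-1080-NT cells (750 cells/well, RPMI, 5% FBS, 37 degrees C).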
MCF10A rereplic – induces DNA re-replication in MCF 10a normal breast cells | MCF 10A DNA re-replication, Hoechst nuclear intensity, 48 h | Potency, µM (doses to about 46.1 µM), without a hit: at the top dose activity, positive = re-replication, usual class: activators | AID 624296 | hit rate 2.9% among 350,000; also: % of control where 0% means no effect; nearly all actives have a fitted effect of over 50% in size
HT1080 IDH1KD tx – toxicity to HT-1080 IDH1 knockdown cells (counter line); hit rate 2% among 360,000; HT-1080 IDH1 knockdown viability, ATP luminescence, 48 h; Potency, µM (top dose mostly 46.1 µM), inactives show at the highest dose activity, negative = toxicity, hits mostly cytotoxic;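 also: 0% = DMSO wells and -100% = cell-free medium wells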
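CellTiter-Glo luminescence after 48 h compound exposure at 37 degrees C of IDH1-knockdown HT-1080 cells in 5% FBS RPMI. %Activity scaled between DMSO wells and cell-free media wells, with curves fitted and assigned curve classes.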
SW480 rereplic – inducers of DNA re-replication in SW480 colon cancer cells. SW480 DNA re-replication, Hoechst DNA content imaging, 48 h. Potency, µM (top dose mostly 46.1 µM), for inactives: at the highest dose re-replication activation, most hits filed as activators. hit rate 1.8% among 340,000; also: % of control where 0% means no effect; nearly all actives have a fitted effect of over 55% in size
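SW480 cells exposed to compounds for 48 hr at 37 C, 5% CO2, then Hoechst-stained 40 min. Nuclear DNA content imaged by fluorescence scanning (405 nm excitation, 500-530 nm emission); re-replication scored as increased high-intensity nuclei.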
KB-3-1 tox – kills parental KB-3-1 adenocarcinoma cells | hit rate 1.4% among 400,000 | KB-3-1 viability, CellTiter-Glo ATP luminescence, 72 h | Potency, µM (highest dose often 46.1 µM), usual class: cytotoxic; also: % is scaled to controls: 0 for no effect and ±100 for the full control effect; nearly all actives have a fitted effect of over 60% in size
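Parental KB-3-1 viability, qHTS format: 72 h compound exposure, 37 °C; CellTiter-Glo; media-only wells and DMSO plates as controls; concentration-effect fits on corrected data.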
* hit, by the source's call; [ ] = another dose, or the depositor's remark. Calls follow the shape of the dose curve; as a rule, active = well fitted curve in the direction sought with a large enough effect; inconclusive = small, poorly fitted or top-dose-only effect, or another doubt; inactive = no such curve, though single readings can be large; an effect the other way counts as inactive or inconclusive. Potency is read from the fitted curve at half-maximal effect.

O=C1NN(c2ccccc2)C(=O)/C1=C/c1ccc(Sc2ccc(Cl)cc2)o1 was read as KB-V1 cytotox inactive, HT1080-NT tox -9.2%, MCF10A rereplic 4.61µM*, HT1080 IDH1KD tx -6.3%, SW480 rereplic 29.4% and KB-3-1 tox inactive.
For O=C(CCl)N(CCc1ccccc1)CCc1ccccc1 the results were KB-V1 cytotox inconclusive, HT1080-NT tox inconclusive, MCF10A rereplic 23.1µM*, HT1080 IDH1KD tx inconclusive, SW480 rereplic 4.11µM* and KB-3-1 tox inconclusive.
CCOc1ccc(NC(=O)CN2C(=O)NC(C)(c3ccc(OC(F)F)cc3)C2=O)cc1 (stereo unspecified) was read as KB-V1 cytotox inactive, HT1080-NT tox inconclusive, MCF10A rereplic 16.6%, HT1080 IDH1KD tx 18.4µM*, SW480 rereplic inconclusive and KB-3-1 tox inconclusive.
Screening CCC(=O)Nc1nnc(SCC(=O)Nc2ccc3c(c2)OCCO3)s1 returned KB-V1 cytotox inactive, HT1080-NT tox -16.4%, MCF10A rereplic inconclusive, HT1080 IDH1KD tx inconclusive, SW480 rereplic -19.9% and KB-3-1 tox inconclusive.
`CCC(=O)/C=C1\Sc2ccc(OC)cc2N1CC` gave KB-V1 cytotox 14.6µM*, HT1080-NT tox -22.9%, MCF10A rereplic 23.3%, HT1080 IDH1KD tx -9.5%, SW480 rereplic -3.9% and KB-3-1 tox inconclusive.
`CCC(CO)Oc1cc(NCc2ccc(F)cc2)c2ncn(C(C)C)c2c1` (stereo unspecified) gave KB-V1 cytotox inactive, HT1080-NT tox -5.9%, MCF10A rereplic 23.1µM*, HT1080 IDH1KD tx -4.1%, SW480 rereplic inconclusive and KB-3-1 tox inactive.
Cc1ccc(C(=O)NCC(=O)N(C)Cc2ccc(Cl)cc2Cl)s1 was read as KB-V1 cytotox 16.4µM*, HT1080-NT tox 0.3%, MCF10A rereplic 4.4%, HT1080 IDH1KD tx 6.1%, SW480 rereplic -8.4% and KB-3-1 tox inactive.
For CCCCCCN(C(=O)CCl)c1ccccc1 the results were KB-V1 cytotox inactive, HT1080-NT tox 3.66µM*, MCF10A rereplic inconclusive, HT1080 IDH1KD tx inconclusive, SW480 rereplic 9.2µM* and KB-3-1 tox inactive.
O=C1C=C(c2ccc3[nH]ccc3c2)C[C@@H](c2ccc(F)cc2)C1 was read as KB-V1 cytotox inactive, HT1080-NT tox -3.0%, MCF10A rereplic 20.6µM*, HT1080 IDH1KD tx -18.0%, SW480 rereplic 1.9% and KB-3-1 tox inconclusive.
Screening O=C(Nc1ccc2nc(-c3cccs3)[nH]c2c1)c1ccco1 returned KB-V1 cytotox inactive, HT1080-NT tox -11.2%, MCF10A rereplic 16.8%, HT1080 IDH1KD tx -2.9%, SW480 rereplic -6.9%[9.22 µM] and KB-3-1 tox inactive.
`COc1ccccc1C(C[N+](=O)[O-])c1c(N)n(C)c(=O)n(C)c1=O` (stereo unspecified) gave KB-V1 cytotox 7.31µM*, HT1080-NT tox inconclusive, MCF10A rereplic inconclusive, HT1080 IDH1KD tx inconclusive, SW480 rereplic inconclusive and KB-3-1 tox inconclusive.
Cc1csc(SCC(=O)Nc2c(C)n(C)n(-c3ccccc3)c2=O)n1 was read as KB-V1 cytotox inactive, HT1080-NT tox 8.9%, MCF10A rereplic -7.7%, HT1080 IDH1KD tx 16.7%, SW480 rereplic -1.0% and KB-3-1 tox inactive.
Screening Cc1cc(C)n(C(=O)CCCCCCCC(=O)n2nc(C)cc2C)n1 returned KB-V1 cytotox inactive, HT1080-NT tox 0.0%, MCF10A rereplic 21.9%, HT1080 IDH1KD tx 4.9%, SW480 rereplic -5.6% and KB-3-1 tox inactive.
Screening COc1ccc(CNC(=O)CCNS(=O)(=O)c2ccc3c(c2)oc(=O)n3C)cc1 returned KB-V1 cytotox inactive, HT1080-NT tox 1.6%, MCF10A rereplic 10.6%, HT1080 IDH1KD tx -2.5%, SW480 rereplic -3.3% and KB-3-1 tox inactive.
O=C1NC(=S)S/C1=C\c1cc2ccccc2nc1N1CCCCC1 was read as KB-V1 cytotox inactive, HT1080-NT tox -29.5%, MCF10A rereplic inconclusive, HT1080 IDH1KD tx -28.0%, SW480 rereplic -8.3% and KB-3-1 tox inconclusive.
For COc1ccc(OC)c(/C=C/c2[nH]c(=O)[nH]c(=O)c2[N+](=O)[O-])c1 the results were KB-V1 cytotox inactive, HT1080-NT tox -24.1%, MCF10A rereplic 5.17µM*, HT1080 IDH1KD tx inconclusive, SW480 rereplic 1.6% and KB-3-1 tox inactive.
For COc1ccccc1Cc1c(-c2ccco2)nc2c(C)cc(Br)cn12 the results were KB-V1 cytotox inconclusive, HT1080-NT tox 3.26µM*, HT1080 IDH1KD tx 3.66µM* and KB-3-1 tox inconclusive.
`CCOc1ccccc1/C=C/c1cc(C(=O)O)c2ccccc2n1` gave KB-V1 cytotox inactive, HT1080-NT tox 8.5%, MCF10A rereplic inconclusive, HT1080 IDH1KD tx 24.7%, SW480 rereplic 4.2% and KB-3-1 tox inactive.
For OCc1ccccc1-c1nc(NCc2ccccc2)nc2ccsc12 the results were KB-V1 cytotox inactive, HT1080-NT tox -24.0%, HT1080 IDH1KD tx inconclusive and KB-3-1 tox inactive.
Screening CSc1nncc(=O)[nH]1 returned KB-V1 cytotox inactive, HT1080-NT tox 0.6%, MCF10A rereplic 2.1%, HT1080 IDH1KD tx -2.0%, SW480 rereplic inconclusive and KB-3-1 tox inactive.
For COc1ccc(NC(=S)NCCc2ccc(Cl)cc2)c(OC)c1 the results were KB-V1 cytotox inactive, HT1080-NT tox -16.8%, MCF10A rereplic 3.4%, HT1080 IDH1KD tx -15.3%, SW480 rereplic -1.3% and KB-3-1 tox inactive.
Screening CC1=Nc2cc(C(=O)NCc3ccco3)ccc2Sc2ccc(C)cc21 returned KB-V1 cytotox 0.581µM*, HT1080-NT tox 3.66µM*, MCF10A rereplic 1.03µM*, HT1080 IDH1KD tx 1.64µM*, SW480 rereplic 1.3µM* and KB-3-1 tox inconclusive.
`CC(C)=CCC[C@](C)(O)C1CC[C@]2(C)C1C(O)CC1[C@@]3(C)CCC(O)C(C)(C)C3C(O[C@@H]3OC(CO)C(O)C(O)C3O[C@@H]3OC(C)C(O)C(O)C3O)C[C@]12C` (stereo partly specified) gave KB-V1 cytotox inactive, HT1080-NT tox -4.4%, MCF10A rereplic inconclusive, HT1080 IDH1KD tx 2.1%, SW480 rereplic -3.9% and KB-3-1 tox inactive.
For COC(=O)c1ccccc1S(=O)(=O)N(Cc1cc2ccc(OC)cc2[nH]c1=O)CC1CCCO1 (stereo unspecified) the results were KB-V1 cytotox 14.6µM*, HT1080-NT tox -1.7%, MCF10A rereplic 5.7%, HT1080 IDH1KD tx -2.6%, SW480 rereplic 7.2% and KB-3-1 tox inactive.
